Only some compounds are listed: those with a hit (about 3.1% of all), similar ones and a draw of the others.
PriA SSB inh: inhibitors of Klebsiella pneumoniae PriA binding to SSB C-terminal tail. AlphaScreen SSBct-PriA binding, biotinylated peptide. inhibition, % at 33 µM. 430,000 tested, 0.6% active. AID 1272365; in the data active means inhibition mostly above about 37%, no sharp cut-off; inactive means mostly below about 20%
Anthrax LF inh2: anthrax lethal factor protease inhibition; inhibition, % at 10 µM; 360,000 tested, 0.12% active; multiplex microsphere protease cleavage assay, LF; AID 588501
BoNT-F LC inh: blocks Botulinum neurotoxin F light chain protease | 360,000 tested, 0.22% active | Multiplex microsphere protease cleavage assay, flow cytometry | inhibition, % at 10 µM; in the data active means inhibition above about 35%, passing the limit was not always enough; inconclusive means no clear call, values can overlap the other calls
Autofluor counter: compound fluorescence in toxin protease inhibitor counterscreen; 360,000 tested, 3.1% active; compound autofluorescence counterscreen, microsphere flow cytometry; hits give high values; AID 624483; fluorescence intensity (test concentration not listed); in the data active means fluorescence intensity above about 16000; inconclusive means no clear call, values can overlap the other calls
BoNT-A LC inh2: blocks Botulinum neurotoxin A light chain protease | multiplex microsphere protease substrate cleavage, flow cytometry | inhibition, % at 10 µM | 360,000 tested, 0.17% active | AID 588499
Of the large screens only hits and unclear results are named; the others gave an inactive call. Unless noted, no stated cut-off is given here; in the data, active means inhibition above about 30%; inconclusive means no clear call, values can overlap the other calls; inactive means below that.

CC(C)C(C(=O)NCC1CCCO1)N(C(=O)CNS(=O)(=O)c1ccc(F)cc1)C1CCCCC1 (stereo not drawn)	none
Cc1ccc(-c2nc(C)cc(OCC(=O)NCc3ccccc3Cl)n2)cc1	none (no result: Anthrax LF inh2, BoNT-F LC inh, Autofluor counter, BoNT-A LC inh2)
COc1ccccc1-n1cc(-c2ccccc2)[nH]c1=S	BoNT-F LC inh inconclusive
O=C(Nc1ccc(-n2nncc2-c2ccco2)cc1)c1cc2ccccc2oc1=O	PriA SSB inh 46, Autofluor counter 20140
CCOc1ccc(NC(=S)Nc2ccc3nccnc3c2)cc1	none (no result: Anthrax LF inh2, BoNT-F LC inh, Autofluor counter, BoNT-A LC inh2)
COc1ccc(C(=O)N(CCCO)C(C)C(=O)NC2CCCCC2)cc1OC (stereo not drawn)	Autofluor counter 21753, BoNT-A LC inh2 inconclusive
C/C(=N/O)c1ccc2c3ccccc3n(C)c2c1	none (no result: Anthrax LF inh2, BoNT-F LC inh, Autofluor counter, BoNT-A LC inh2)
Cc1ccc(CCNC(=O)C2CCC(=O)N2CCc2ccccc2)cc1 (stereo not drawn)	none
CN1CCN(C(=O)COc2ccc(S(=O)(=O)NCc3ccccc3)cc2Cl)CC1	none
O=C(Nc1ccc(Br)cc1)c1ccno1	none (no result: Anthrax LF inh2, BoNT-F LC inh, Autofluor counter, BoNT-A LC inh2)
N#Cc1cc([N+](=O)[O-])c(-n2nnc3ccccc32)c([N+](=O)[O-])c1	none
CNC(=O)c1cc2cc(OC)ccc2oc1=O	Autofluor counter 21752
CSc1cccc(C(=O)Nc2cc(C)nn2C(C)C)c1	none (no result: Anthrax LF inh2, BoNT-F LC inh, Autofluor counter, BoNT-A LC inh2)
COc1ccc(-c2oc(NC(=O)CSc3ncn[nH]3)c(C#N)c2-c2ccc(OC)cc2)cc1	Autofluor counter 22915
O=C(Nc1cnn(C2CCOCC2)c1)c1cnccn1	none (no result: Anthrax LF inh2, BoNT-F LC inh, Autofluor counter, BoNT-A LC inh2)
CCCN1CCCc2cc(CCNS(=O)(=O)Cc3ccccc3)ccc21	PriA SSB inh 94 (no result: Anthrax LF inh2, BoNT-F LC inh, Autofluor counter, BoNT-A LC inh2)
CC(=O)N1N=C(c2ccc([N+](=O)[O-])cc2)CC1c1ccccc1Cl (stereo not drawn)	PriA SSB inh 45
O=S(=O)(c1cccs1)N1CCN(c2ccccn2)CC1	Autofluor counter 22816
Cc1ccccc1-c1ccc(N2CCC(C(=O)Nc3ccccn3)CC2)nn1	none (no result: Anthrax LF inh2, BoNT-F LC inh, Autofluor counter, BoNT-A LC inh2)
COC(=O)C(=O)CC(=O)c1ccc(C)cc1	none (no result: Anthrax LF inh2, BoNT-F LC inh, Autofluor counter, BoNT-A LC inh2)
O=C1C2ON(c3ccccc3)C(c3ccncc3)C2C(=O)N1c1ccc(Br)cc1 (stereo not drawn)	Autofluor counter 20513, BoNT-A LC inh2 inconclusive
CC(=O)C1C(c2ccncc2)NC(=O)NC1(O)C(F)(F)F (stereo not drawn)	Autofluor counter 22926
N#C/C(=C\c1cc(Cl)ccc1O)C(=O)NC1CCCCC1	none
CCCC(=O)Nc1ccc2c(c1)C(=O)N(CCC(=O)O)C2=O	none
Oc1ccc(C2N=C(c3ccccc3)NC(c3ccccc3)=N2)cc1	none
CCNC(=S)NNC(=O)c1cccn(Cc2ccc(Cl)cc2Cl)c1=O	Autofluor counter 22212, BoNT-A LC inh2 inconclusive
Cc1ccc(C)c(S(=O)(=O)N2CCN(CC(=O)Nc3ccc4c(c3)OCCO4)CC2)c1	Autofluor counter 24103
Cc1ccc(N2C(=O)[C@H](Cc3ccccc3C)S/C2=C(\C#N)C(=O)NCc2ccco2)cc1	none (no result: Anthrax LF inh2, BoNT-F LC inh, Autofluor counter, BoNT-A LC inh2)
Cn1c(C(C(=O)NCC2CCCO2)N(C(=O)Cn2nnc3ccccc32)C2CCCCC2)nc2ccccc21 (stereo not drawn)	Autofluor counter 21506
CCOC(=O)C1CCN(S(=O)(=O)c2ccc3c4c(cccc24)C(=O)N3)CC1	none
O=C(CSCc1ccccc1)NCCN1CCN(c2ccccc2F)CC1	none (no result: Anthrax LF inh2, BoNT-F LC inh, Autofluor counter, BoNT-A LC inh2)
O=C(CNCc1ccccn1)N1CCc2ccccc2C1	PriA SSB inh 78
Cc1ccnc(NC(=O)c2cc(-n3cnnc3)ccc2Cl)c1	Autofluor counter 22908, BoNT-A LC inh2 inconclusive
CCOc1ccccc1NC(=O)CC1Nc2ccccc2NC1=O (stereo not drawn)	none
Cc1noc(Cc2ccccc2NC(=O)CCn2ccc(=O)[nH]c2=O)n1	none (no result: Anthrax LF inh2, BoNT-F LC inh, Autofluor counter, BoNT-A LC inh2)
c1ccc(-c2nnc(-c3ccccn3)c(-c3ccccn3)n2)nc1	none
CCCCCCCCCCS(=O)(=O)N/N=C/c1ccc([N+](=O)[O-])cc1	Autofluor counter 21737, BoNT-A LC inh2 inconclusive (no result: PriA SSB inh)
O=C(Nc1ccc2c(c1)OCCO2)c1cc(-c2ccccc2)nc2ccccc12	Autofluor counter 24974, BoNT-A LC inh2 inconclusive
COC(=O)c1ccccc1NC(=O)c1cnc2n(c1=O)CCS2	none (no result: Anthrax LF inh2, BoNT-F LC inh, Autofluor counter, BoNT-A LC inh2)
CS(=O)(=O)c1nc2ccccc2n1Cc1ccc(Cl)cc1	none (no result: Anthrax LF inh2, BoNT-F LC inh, Autofluor counter, BoNT-A LC inh2)
Cc1ccc(S(=O)(=O)n2cnc3ccccc32)cc1	Autofluor counter 16399
Cc1nc(-c2cccs2)sc1CNC(=O)Cc1cn(C)c2ccccc12	none (no result: Anthrax LF inh2, BoNT-F LC inh, Autofluor counter, BoNT-A LC inh2)
O=C(NC1CC1)C1CCN(c2ccc(S(=O)(=O)N3CCOCC3)cc2Cl)CC1	Autofluor counter 22681
O=C(NCc1ccccc1)c1ccc(-c2ccc(F)cc2)o1	Autofluor counter 21149, BoNT-A LC inh2 inconclusive
CCSc1nnc(NC(=O)c2ccccn2)s1	PriA SSB inh 86
CCCN(CCC)S(=O)(=O)c1ccc(NC(=O)COc2ccccc2)cc1	Autofluor counter 16179, BoNT-A LC inh2 inconclusive
CCCS(=O)(=O)N1CCN(c2ccccn2)CC1	none
Cc1ccc(OC(C)C(=O)Nc2ccc(S(=O)(=O)Nc3cc(C)on3)cc2)cc1 (stereo not drawn)	Autofluor counter 21520, BoNT-A LC inh2 inconclusive
COCCCNC(=O)c1cccn2c(=O)c3cc4ccccc4cc3nc12	Autofluor counter 24282, BoNT-A LC inh2 inconclusive
COc1ccc(-c2nc(C#N)c(N3CCCCC3)o2)cc1	PriA SSB inh 49.7
Cc1cc(OC[C@@H](O)Cn2cnc3ccccc32)ccc1Cl	none (no result: Anthrax LF inh2, BoNT-F LC inh, Autofluor counter, BoNT-A LC inh2)
CCOCC(=O)Nc1c2c(nn1-c1ccc(Cl)cc1)CSC2	none (no result: Anthrax LF inh2, BoNT-F LC inh, Autofluor counter, BoNT-A LC inh2)
COC(=O)C1=C(C)NC(=O)NC1c1ccc(OC)c(OC)c1 (stereo not drawn)	none (no result: PriA SSB inh)
COC(=O)[C@H](CC(C)C)NC(=O)NC1CCCc2ccccc21 (stereo partly drawn)	none
CC(NS(=O)(=O)c1cc2c3c(c1)CC(=O)N3CCC2)c1ccccc1 (stereo not drawn)	none (no result: Anthrax LF inh2, BoNT-F LC inh, Autofluor counter, BoNT-A LC inh2)
CC1=C(C#N)C(NC(=O)C2CCCCC2)(C(F)(F)F)C(=O)N1 (stereo not drawn)	Autofluor counter 22461
O=C(COc1ccc2ccccc2c1)N1c2ccccc2Sc2ccccc21	Autofluor counter 22677
CC(=O)Nc1ccc(SCC(=O)Nc2ccccc2C(F)(F)F)nn1	none (no result: Anthrax LF inh2, BoNT-F LC inh, Autofluor counter, BoNT-A LC inh2)
CCCCn1ccnc1C(=O)c1cccc(S(=O)(=O)N2CC(C)CC(C)C2)c1 (stereo not drawn)	Autofluor counter 16271
COc1cccc(C(=O)Nc2ccc(Nc3ccc(-n4cccn4)nn3)cc2)c1OC	PriA SSB inh 70 (no result: Anthrax LF inh2, BoNT-F LC inh, Autofluor counter, BoNT-A LC inh2)
CC(=NCc1cccnc1)c1c(O)n(-c2ccc(C)cc2)c(=O)[nH]c1=O	none
COC(=O)Cc1c[nH]c2cccc(OCC(O)CN(Cc3ccc([N+](=O)[O-])cc3)C(C)(C)C)c12 (stereo not drawn)	Autofluor counter 24016
O=C(CC1Sc2ncnn2C1=O)Nc1ccc(Cl)cc1 (stereo not drawn)	none (no result: Anthrax LF inh2, BoNT-F LC inh, Autofluor counter, BoNT-A LC inh2)
CC(C)=C1N=C(c2ccccc2)OC1=O	none (no result: Anthrax LF inh2, BoNT-F LC inh, Autofluor counter, BoNT-A LC inh2)
CCC(=NCc1cccnc1)c1c(O)n(C2CCCCC2)c(=O)[nH]c1=O	Autofluor counter 20661
